Assay outcomes deposited in PubChem BioAssay by several laboratories.
Sampled rows, rich in hits. Any-hit rate of the full collection: about 2.6%.
KKLEB cytotox = cytotoxicity in KKLEB CF airway cells, primary screen, cytotoxicity control for CF NF-kB inhibitor project, cell-based, uHTS, fluorescence assay plates; AID 602141, 2011; activity change (cytotoxicity), % at 5 µM; KKLEB CF airway cells viability, ATPlite luminescence, overnight; active compounds read low; cells stimulated with P. aeruginosa culture filtrate; 360,000 compounds, 0.36% hits;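 active = corrected activity change at or below -50% at 5 µM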
HIF-2a block = HIF-2a reporter inhibitors, primary screen, luminescence, 786-0 RCC cells | 360,000 compounds, 0.72% hits | 786-0 RCC cells HIF-2a reporter, luciferase luminescence, overnight | inhibition, % at 18.8 µM;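 active = inhibition of the luminescence signal of 40% or more relative to plate controls, in a single-dose primary screen at 18.75 µM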
Shn3 3UTR inh = reduction of Shn3 3'UTR firefly luciferase signal, primary screen, Schnurri-3 inhibitor project, cell-based, Clone20 osteoblasts, set 2 | AID 588674, 2011 | inhibition, % at 12.5 µM | Clone20 osteoblast Shn3 3'UTR firefly luciferase, 24 h | 360,000 compounds, 0.52% hits;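 active = mean inhibition of at least 75% with every replicate also reaching 75%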;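 note: 0% = median of neutral control wells and 100% = pilot-screen positive control compound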
CF NFkB inh = inhibitors of PAF-induced NF-kB signaling, primary screen, cell-based, GFP fluorescence, uHTS | KKLEB NF-kB-GFP reporter, GFP fluorescence overnight | inhibition, % at 5 µM | 360,000 compounds, 0.86% hits | AID 588850, 2011;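 active = at least 50% inhibition at 5 µM, scaled per plate between neutral and stimulator controls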;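 note: PAF is a Pseudomonas aeruginosa culture filtrate used as stimulus; plate controls were PAF-stimulated DMSO wells for no effect and unstimulated DMSO wells for full effect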
Peg3 prom inh = Peg3 promoter-driven luciferase inhibitors, primary screen, cell-based, HeLa, luciferase luminescence | HeLa PEG-Prom luciferase reporter, overnight | inhibition, % at 20 µM | 360,000 compounds, 1.7% hits | AID 588405, 2011;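 active = inhibition of at least 50% at 20 µM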
An asterisk follows results filed as active.

CCN(CC(=O)Nc1ccc(NC(C)=O)cc1)C(=O)c1ccc2c(c1)OCO2 was read as KKLEB cytotox -10, HIF-2a block 6, Shn3 3UTR inh -19, CF NFkB inh -3 and Peg3 prom inh -13.
Screening CCOc1ccccc1CN1CCNC(=O)C1CC(=O)NCc1nccn1CC (stereo not drawn) returned KKLEB cytotox 1, HIF-2a block 6, Shn3 3UTR inh 10, CF NFkB inh 5 and Peg3 prom inh 8.
For Cc1ccc(S(=O)(=O)Oc2ccccc2/C=N/NC(=O)c2nn(C)cc2[N+](=O)[O-])cc1 the results were KKLEB cytotox -7, HIF-2a block -3, Shn3 3UTR inh -8, CF NFkB inh 5 and Peg3 prom inh -4.
Screening Cc1cccc(NC2=C(NCCO)C(=O)c3ccccc3C2=O)c1 returned KKLEB cytotox 1, HIF-2a block -54, Shn3 3UTR inh 15, CF NFkB inh 1 and Peg3 prom inh -20.
Screening CC(c1ccc(O)cc1)(c1ccc(O)cc1)c1ccc(CCBr)cc1 returned KKLEB cytotox -10, HIF-2a block 28, Shn3 3UTR inh -5, CF NFkB inh 10 and Peg3 prom inh 26.
Screening CSCCC(NS(=O)(=O)c1ccccc1F)C(=O)N1CCCCCCC1 (stereo not drawn) returned KKLEB cytotox 7, HIF-2a block 19, Shn3 3UTR inh 9, CF NFkB inh -11 and Peg3 prom inh 10.
O=C1C(c2ccccc2)=[N+]([O-])c2ccccc21 was read as KKLEB cytotox 3, HIF-2a block -75, Shn3 3UTR inh 57, CF NFkB inh 22 and Peg3 prom inh 88*.
For C[N+](C)(CCOc1ccccc1)Cc1ccccc1 the results were KKLEB cytotox 5, HIF-2a block -2, Shn3 3UTR inh -13, CF NFkB inh -9 and Peg3 prom inh 7.
Cc1ccc(C(=O)Nc2nc(-c3ccccn3)cs2)o1 was read as KKLEB cytotox 1, HIF-2a block -78, Shn3 3UTR inh 34, CF NFkB inh 11 and Peg3 prom inh -12.
For Cc1cc(Br)c2c(c1)/C(=C/C(=O)c1cccs1)C(=O)N2 the results were KKLEB cytotox -1, HIF-2a block 24, Shn3 3UTR inh 97*, CF NFkB inh 33 and Peg3 prom inh 69*.
Screening CCC1CSC(Nc2ccc(C(=O)/C=C/c3ccc(OC)c(OC)c3)cc2)=N1 (stereo not drawn) returned KKLEB cytotox -7, HIF-2a block 27, Shn3 3UTR inh 87*, CF NFkB inh 14 and Peg3 prom inh 91*.
O=C(NCc1ccccc1)C(c1ccccc1F)n1c(=O)c(-c2cc3ccccc3[nH]2)nc2ccccc21 (stereo not drawn) was read as HIF-2a block -3.
`CCN(CC)CCCNC(=O)CSc1c2c(nc3cc(Cl)ccc13)CCCC2` gave KKLEB cytotox -6, HIF-2a block 15, Shn3 3UTR inh 5, CF NFkB inh 21 and Peg3 prom inh 96*.
Screening CSCCC(NC(=O)CCC(=O)OCC(=O)[C@@]1(O)CCC2[C@@H]3CCC4=CC(=O)C=C[C@]4(C)C3[C@@H](O)C[C@@]21C)C(=O)O (stereo partly drawn) returned KKLEB cytotox 38, HIF-2a block 2, Shn3 3UTR inh -5, CF NFkB inh 72* and Peg3 prom inh -15.
Screening CC1CCCC(C)N1CCCNC(=O)c1cc2c(s1)-c1ccccc1OC2 (stereo not drawn) returned KKLEB cytotox -23, HIF-2a block -8, Shn3 3UTR inh -1, CF NFkB inh 10 and Peg3 prom inh 79*.
`CCOCCCNC(=O)c1cc(-c2ccc(Br)s2)nc2ccccc12` gave KKLEB cytotox -2, HIF-2a block -8, Shn3 3UTR inh 6, CF NFkB inh -8 and Peg3 prom inh 12.
Screening Cc1ccc(NC(=O)CSc2nc3ccccc3c3nc(CCn4cncc4C)nn23)c(C)c1 returned KKLEB cytotox -19, HIF-2a block 6, Shn3 3UTR inh 5, CF NFkB inh 5 and Peg3 prom inh 96*.
CC(C)C[C@@H](CN1CCC[C@@H]1CN1C(=S)NC[C@@H]1Cc1ccc(O)cc1)N1C[C@H](Cc2ccc(O)cc2)N(CCc2ccccc2)C1=S was read as KKLEB cytotox -11, HIF-2a block -22, Shn3 3UTR inh -15, CF NFkB inh 37 and Peg3 prom inh 78*.
`CC(C)Cn1c(C(C)C)nc([N+](=O)[O-])c1Sc1ccc(Cl)cn1` gave KKLEB cytotox -12, HIF-2a block 16, Shn3 3UTR inh -20, CF NFkB inh 27 and Peg3 prom inh 18.
`CC1CCN(S(=O)(=O)c2ccc(NC(=O)Cn3nnc(-c4ccccc4)n3)cc2)CC1` gave KKLEB cytotox -15, HIF-2a block 18, Shn3 3UTR inh 26, CF NFkB inh -18 and Peg3 prom inh 26.
COc1ccc2c(-c3ccc(OCCN4CCOCC4)cc3)c(-c3ccccc3OC)sc2c1 was read as KKLEB cytotox -22, HIF-2a block 5, Shn3 3UTR inh 2, CF NFkB inh -2 and Peg3 prom inh -9.
NC(Cc1ccc(Cl)cc1)c1csc(Nc2cc(Oc3ccccc3)ncn2)n1 (stereo not drawn) was read as KKLEB cytotox -6, HIF-2a block 0, Shn3 3UTR inh 33, CF NFkB inh 20 and Peg3 prom inh 108*.
`COc1ccc(CC(N)c2csc(NC(=O)NCCc3ccccc3)n2)cc1` (stereo not drawn) gave KKLEB cytotox -14, HIF-2a block 8, Shn3 3UTR inh -2, CF NFkB inh 13 and Peg3 prom inh 58*.
`CCOC(=O)N1CCN(C(=O)c2cc(-c3ccc(OCC)cc3)nc3ccccc23)CC1` gave KKLEB cytotox -75*, HIF-2a block -279, Shn3 3UTR inh -7, CF NFkB inh 10 and Peg3 prom inh -64.
`O=C(COC(=O)CCN1C(=O)/C(=C\C=C\c2ccccc2)SC1=S)Nc1cc(F)ccc1F` gave KKLEB cytotox -4, HIF-2a block 83*, Shn3 3UTR inh 39, CF NFkB inh -16 and Peg3 prom inh -10.
For COc1ccc(OCC(=O)Nc2cccc(NC(=O)COc3ccc(OC)cc3)n2)cc1 the results were KKLEB cytotox -63*, HIF-2a block -74, Shn3 3UTR inh -37, CF NFkB inh 49 and Peg3 prom inh -117.
Screening COc1ccc(NC(=O)c2ccc(NC3CC(=O)N(c4ccc(C)cc4C)C3=O)cc2)cc1 (stereo not drawn) returned KKLEB cytotox -56*, HIF-2a block -2, Shn3 3UTR inh -1, CF NFkB inh 50 and Peg3 prom inh 17.
O=C(N/N=C\c1cc(Br)ccc1O)c1ccc(S(=O)(=O)N2CCCCC2)cc1 was read as KKLEB cytotox -19, HIF-2a block 14, Shn3 3UTR inh 91*, CF NFkB inh 22 and Peg3 prom inh 29.
`CC1(C(=O)NS(=O)(=O)c2cccs2)CCN1C(=O)c1ccccc1` (stereo not drawn) gave KKLEB cytotox 0, HIF-2a block -20, Shn3 3UTR inh 5, CF NFkB inh -4 and Peg3 prom inh -13.
